Laboratory results as given in PubChem BioAssay (EPA / NIEHS).
Records with an inconclusive call do not appear. More than one record can exist for a structure, and the calls need not agree. Activity calls are given as the source filed them. The calls were made as follows, unless noted: active = hit-call score of the fitted dose curve at least 0.9, where 1 is the maximum; inconclusive = response in the unintended direction; inactive = score below 0.9.

Legend:
[1] = ATG_TCF_b_cat_CIS: Attagene CIS-FACTORIAL HepG2 Assay for human T-Cell-Factor with beta-catenin (TCF/b-cat) (AID 2282965; active = hit-call score of the fitted dose curve at least 0.9, where 1 is the maximum; inactive = score below 0.9); conditions: HepG2 TCF/beta-catenin cis-reporter transcription, actives raise or lower the signal
Method in brief: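 HepG2 cells transiently transfected with multiple cis-promoter-regulated reporter transcription units, so endogenous transcription factor activity is measured. Reporter mRNA read 24 hours after dosing by RT-PCR, fluorescent labelling and capillary electrophoresis; bidirectional fitting against DMSO.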

[2] = ATG_TAL_CIS: Attagene CIS-FACTORIAL HepG2 Assay for human TAL Basal Promoter (AID 2282966; active = hit-call score of the fitted dose curve at least 0.9, where 1 is the maximum; inactive = score below 0.9;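 also: background control endpoint measuring basal TAL promoter reporter mRNA not a specific factor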); conditions: HepG2 Attagene cis-factorial TAL promoter reporter; actives raise or lower the signal
Method in brief: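 Fluorescence of labelled reporter cDNA fragments, resolved by capillary electrophoresis, gave the readout. Human HepG2 liver cells carried transiently transfected cis-element reporter units and were treated for 24 hours; activity was fitted bidirectionally against DMSO.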

[3] = ATG_TGFb_CIS: Attagene CIS-FACTORIAL HepG2 Assay for human Transforming Growth Factor (TGF) (AID 2282967; active = hit-call score of the fitted dose curve at least 0.9, where 1 is the maximum; inactive = score below 0.9); conditions: HepG2 Attagene CIS TGFb reporter, mRNA transcription; actives raise or lower the signal
Method in brief: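 After a 24-hour incubation with compound, transfected HepG2 cells were lysed for RNA; reporter cDNA was amplified, fluorescently end-labeled and separated by CE. DMSO served as baseline for bidirectional fits.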

[4] = ATG_VDRE_CIS: Attagene CIS-FACTORIAL HepG2 Assay for human Vitamin D Receptor Element (VDRE) (AID 2282968; active = hit-call score of the fitted dose curve at least 0.9, where 1 is the maximum; inactive = score below 0.9); conditions: HepG2 VDRE cis-reporter transcription, actives raise or lower the signal
Method in brief: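 HepG2 cells transiently transfected with cis-element reporter units, dosed 24 h; reporter mRNA measured by RT-PCR, 6-FAM labeling, HpaI digestion and capillary electrophoresis. Activity fitted bidirectionally against DMSO baseline.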

[5] = molecular target: Nuclear receptor subfamily 1 group I member 3 (Homo sapiens) (UniProt Q14994); assay: ATG_CAR_TRANS: Attagene TRANS-FACTORIAL HepG2 Assay for human Constitutive Androstane Receptor (CAR) (AID 2282969); conditions: HepG2 Attagene TRANS-FACTORIAL CAR reporter;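 also: activators raise reporter mRNA above DMSO so AC50 marks induction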
Method in brief: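 HepG2 cells transiently transfected with multiplexed GAL4-UAS reporter units expressing chimeric NR-Gal4 proteins; compound exposure 24 h. Reporter mRNA measured by RT-PCR, 6-FAM labelling, HpaI digestion and capillary electrophoresis; gain-of-signal fitted against DMSO baseline.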

[6] = molecular target: Estrogen receptor (Homo sapiens) (UniProt P03372); assay: ATG_ERa_TRANS: Attagene TRANS-FACTORIAL HepG2 Assay for human Estrogen Receptor alpha (ERa) (AID 2282970); conditions: HepG2 Attagene TRANS ERa GAL4 reporter, mRNA
Method in brief: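 Human liver HepG2, transient transfection of multiple GAL4-UAS reporter units; TRANS format (exogenous NR-Gal4 chimera). 24 h dosing. Readout: reporter mRNA, RT-PCR, 6-FAM primer extension, HpaI digest, capillary electrophoresis. Positive direction vs DMSO.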

[7] = molecular target: X-box-binding protein 1 (Homo sapiens) (UniProt P17861); assay: ATG_Xbp1_CIS: Attagene CIS-FACTORIAL HepG2 Assay for human X-box Binding Protein 1 (XBP1) (AID 2282972; active = hit-call score of the fitted dose curve at least 0.9, where 1 is the maximum; inactive = score below 0.9); conditions: HepG2 XBP1 cis-element reporter, Attagene multiplex; actives raise or lower the signal
Method in brief: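 After a 24-hour chemical exposure of HepG2 cells carrying cis-regulated reporters, reporter mRNA levels are assessed. Quantification uses RT-PCR, 6-FAM labelling and capillary electrophoresis. Gain- or loss-of-signal is fitted against DMSO.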

[8] = molecular target: Androgen receptor (Homo sapiens) (UniProt P10275); assay: ATG_AR_TRANS: Attagene TRANS-FACTORIAL HepG2 Assay for human Androgen Receptor (AR) (AID 2282973); conditions: HepG2 Attagene TRANS-FACTORIAL AR reporter transcription
Method in brief: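 Steps: transfect HepG2 with multiple GAL4-UAS reporter transcription units (TRANS format, exogenous NR-Gal4 protein); dose 24 h; isolate RNA, reverse-transcribe, PCR-amplify, FAM-label, HpaI-digest; resolve by capillary electrophoresis. Positive direction vs DMSO.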

[9] = ATG_M_19_TRANS: Attagene TRANS-FACTORIAL HepG2 Assay for M19 Transcription Factor (Internal Marker) (AID 2282974); conditions: HepG2 Attagene TRANS-FACTORIAL M19 internal marker reporter
Method in brief: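 Multiplexed TRANS format: HepG2 liver cells bearing transient GAL4-UAS reporter units, chemical treatment 24 h, reporter transcripts quantified by RT-PCR plus capillary electrophoresis. DMSO defines baseline.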

[10] = ATG_Hpa5_TRANS: Attagene TRANS-FACTORIAL HepG2 Assay for human GAL4-Hpa5 Hepatocyte Transcription Factor Basal Promoter (AID 2282975); conditions: HepG2 Attagene GAL4-Hpa5 transcription reporter;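 also: hits are increases in reporter mRNA over DMSO baseline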
Method in brief: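 Basal-promoter GAL4 background control within the HepG2 trans-factorial panel of transiently transfected reporter units. Reporter mRNA is measured 24 h after dosing by RT-PCR and capillary electrophoresis, fitted for gain of signal versus DMSO.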

[11] = ATG_GAL4_TRANS: Attagene TRANS-FACTORIAL HepG2 Assay for GAL4 (Internal Marker) (AID 2282976); conditions: HepG2 Attagene TRANS GAL4 internal marker reporter
Method in brief: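 First, HepG2 cells were transfected with reporter units under GAL4-UAS control. Next, they were treated with chemical for 24 h. Finally, RNA was reverse-transcribed, PCR-amplified, FAM-labelled and resolved by capillary electrophoresis, with induction scored against DMSO.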

[12] = molecular target: Glucocorticoid receptor (Homo sapiens) (UniProt P04150); assay: ATG_GR_TRANS: Attagene TRANS-FACTORIAL HepG2 Assay for human Glucocorticoid Receptor (GR) (AID 2282978); conditions: HepG2 Attagene TRANS GR reporter, mRNA transcription;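 also: activators score as hits since higher reporter transcript over DMSO is fitted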
Method in brief: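 Transiently transfected HepG2 cells express chimeric NR-GAL4 proteins acting on GAL4-UAS reporter units. Compounds are applied for 24 h. mRNA induction over DMSO is measured by capillary electrophoresis.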

[13] = molecular target: Oxysterols receptor LXR-alpha (Homo sapiens) (UniProt Q13133); assay: ATG_LXRa_TRANS: Attagene TRANS-FACTORIAL HepG2 Assay for human Liver X Receptor alpha (LXRa) (AID 2282980); conditions: HepG2 Attagene TRANS reporter, LXRa transactivation
Method in brief: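 Transfect HepG2 with GAL4-UAS multiplex reporter constructs (TRANS format, chimeric receptor-GAL4); treat 24 h; extract RNA, reverse-transcribe, PCR-amplify, FAM-label, HpaI-digest; resolve fragments by capillary electrophoresis. Upward response vs DMSO.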

[14] = molecular target: Oxysterols receptor LXR-beta (Homo sapiens) (UniProt P55055); assay: ATG_LXRb_TRANS: Attagene TRANS-FACTORIAL HepG2 Assay for human Liver X Receptor beta (LXRb) (AID 2282981); conditions: HepG2 Attagene TRANS GAL4-LXRb reporter, mRNA
Method in brief: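 HepG2 cells transiently transfected with multiple reporter transcription units carrying chimeric NR-Gal4 proteins acting on GAL4-UAS reporters; compound exposure 24 h. Reporter mRNA quantified by RT-PCR, 6-FAM labelling, HpaI digestion and capillary electrophoresis; gain of signal versus DMSO.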

[15] = ATG_M_06_TRANS: Attagene TRANS-FACTORIAL HepG2 Assay for M06 Transcription Factor (Internal Marker) (AID 2282983); conditions: HepG2 Attagene TRANS M06 internal marker reporter;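 also: reporter transcript level by RT-PCR then capillary electrophoresis fluorescence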
Method in brief: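 Transfect HepG2 with MRTUs → dose compounds 24 h → isolate RNA, oligo(dT) RT → PCR with reporter primers → 6-FAM primer extension → HpaI digest → CE fragment analysis. Positive direction vs DMSO.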

[16] = ATG_M_32_TRANS: Attagene TRANS-FACTORIAL HepG2 Assay for M32 Transcription Factor (Internal Marker) (AID 2282984); conditions: HepG2 Attagene TRANS M32 internal marker reporter
Method in brief: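 HepG2 cells transiently transfected with multiple GAL4-UAS reporter transcription units, dosed for 24 hours; reporter mRNA quantified by RT-PCR, 6-FAM primer extension, HpaI digestion and capillary electrophoresis. Gain-of-signal fitted versus DMSO baseline; internal background-control marker.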

[17] = molecular target: Steroid hormone receptor ERR1 (Homo sapiens) (UniProt P11474); assay: ATG_ERRa_TRANS: Attagene TRANS-FACTORIAL HepG2 Assay for human Estrogen-Related Receptor alpha (ERRa) (AID 2282971); conditions: HepG2 Attagene TRANS reporter, ERRa transactivation
Method in brief: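 Reporter transcript induction was quantified by RT-PCR and capillary electrophoresis of FAM-labelled, HpaI-cut products after 24 h treatment of HepG2 cells carrying transiently transfected GAL4-UAS reporter units and an exogenous ERRa-Gal4 fusion; activity scored as increase over DMSO.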

[18] = molecular target: Estrogen-related receptor gamma (Homo sapiens) (UniProt P62508); assay: ATG_ERRg_TRANS: Attagene TRANS-FACTORIAL HepG2 Assay for human Estrogen-Related Receptor gamma (ERRg) (AID 2282977); conditions: HepG2 Attagene TRANS reporter, ERRg transactivation;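 also: hits increase reporter signal over DMSO so potencies reflect activators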
Method in brief: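 Transient HepG2 transfectants, 24 h compound exposure, GAL4-UAS reporter mRNA by RT-PCR/6-FAM labelling/capillary electrophoresis; positive direction vs DMSO.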

[19] = molecular target: Bile acid receptor (Homo sapiens) (UniProt Q96RI1); assay: ATG_FXR_TRANS: Attagene TRANS-FACTORIAL HepG2 Assay for Farnesoid X Receptor (FXR) (AID 2282979); conditions: HepG2 Attagene TRANS FXR-GAL4 reporter transcription;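 also: hits raise reporter mRNA above DMSO so AC50 marks FXR activation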
Method in brief: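 Transient transfection of HepG2 with multiplexed GAL4-UAS reporter units; exogenous FXR-GAL4 chimera. Dose 24 h → TriZol RNA → oligo(dT) RT → PCR, 6-FAM primer extension, HpaI cut → CE. Gain vs DMSO.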

Measured: AC50

Chain of Androgen receptor (Homo sapiens) (P10275 whole entry, looked up, the tested form may be a part): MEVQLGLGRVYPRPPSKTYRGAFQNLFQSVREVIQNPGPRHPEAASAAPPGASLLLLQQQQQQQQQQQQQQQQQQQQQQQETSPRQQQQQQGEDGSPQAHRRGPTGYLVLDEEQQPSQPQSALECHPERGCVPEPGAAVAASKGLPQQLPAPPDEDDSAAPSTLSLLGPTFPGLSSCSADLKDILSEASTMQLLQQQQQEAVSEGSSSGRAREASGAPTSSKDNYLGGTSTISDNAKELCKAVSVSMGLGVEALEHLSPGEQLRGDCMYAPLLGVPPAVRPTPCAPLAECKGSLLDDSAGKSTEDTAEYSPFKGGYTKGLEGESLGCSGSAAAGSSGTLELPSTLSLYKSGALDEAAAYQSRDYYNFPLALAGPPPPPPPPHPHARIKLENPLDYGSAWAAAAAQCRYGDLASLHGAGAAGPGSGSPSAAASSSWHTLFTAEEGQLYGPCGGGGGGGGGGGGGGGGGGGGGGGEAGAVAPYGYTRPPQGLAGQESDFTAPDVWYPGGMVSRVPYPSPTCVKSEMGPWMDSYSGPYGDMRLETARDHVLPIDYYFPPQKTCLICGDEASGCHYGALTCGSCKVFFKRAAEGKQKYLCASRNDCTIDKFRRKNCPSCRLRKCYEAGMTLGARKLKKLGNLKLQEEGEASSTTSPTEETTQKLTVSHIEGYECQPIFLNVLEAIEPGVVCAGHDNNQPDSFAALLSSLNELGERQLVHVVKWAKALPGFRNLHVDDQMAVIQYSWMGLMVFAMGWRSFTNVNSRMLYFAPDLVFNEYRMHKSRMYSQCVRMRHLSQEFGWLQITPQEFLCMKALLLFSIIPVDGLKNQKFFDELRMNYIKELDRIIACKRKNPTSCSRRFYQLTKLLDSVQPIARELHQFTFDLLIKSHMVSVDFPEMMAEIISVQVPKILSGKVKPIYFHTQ
Chain of Oxysterols receptor LXR-alpha (Homo sapiens) (Q13133 whole entry, looked up, the tested form may be a part): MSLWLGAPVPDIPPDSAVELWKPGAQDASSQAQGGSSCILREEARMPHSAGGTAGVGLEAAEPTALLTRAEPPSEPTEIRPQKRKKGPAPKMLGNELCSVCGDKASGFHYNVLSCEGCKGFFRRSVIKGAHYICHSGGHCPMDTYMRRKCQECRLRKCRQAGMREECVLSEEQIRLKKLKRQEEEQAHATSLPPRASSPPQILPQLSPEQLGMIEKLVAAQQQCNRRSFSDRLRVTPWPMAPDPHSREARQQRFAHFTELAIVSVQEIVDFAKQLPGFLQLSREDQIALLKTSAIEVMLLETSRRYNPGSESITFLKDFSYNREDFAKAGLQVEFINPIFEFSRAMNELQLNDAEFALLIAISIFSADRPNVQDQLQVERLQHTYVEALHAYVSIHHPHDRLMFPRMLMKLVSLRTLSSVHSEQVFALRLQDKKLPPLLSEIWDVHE
Chain of Steroid hormone receptor ERR1 (Homo sapiens) (P11474 whole entry, looked up, the tested form may be a part): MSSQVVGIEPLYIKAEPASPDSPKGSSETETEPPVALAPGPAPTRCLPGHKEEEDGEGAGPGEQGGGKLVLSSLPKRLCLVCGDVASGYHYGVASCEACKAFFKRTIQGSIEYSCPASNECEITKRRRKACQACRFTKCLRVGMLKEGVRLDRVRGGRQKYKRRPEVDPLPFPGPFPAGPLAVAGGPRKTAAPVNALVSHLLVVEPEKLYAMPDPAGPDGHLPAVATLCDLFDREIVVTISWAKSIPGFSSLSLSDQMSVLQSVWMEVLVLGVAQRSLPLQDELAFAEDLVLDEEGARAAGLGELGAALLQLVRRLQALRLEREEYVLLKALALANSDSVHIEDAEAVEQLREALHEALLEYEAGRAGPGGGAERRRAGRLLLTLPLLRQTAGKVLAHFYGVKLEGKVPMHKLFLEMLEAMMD
Chain of Nuclear receptor subfamily 1 group I member 3 (Homo sapiens) (Q14994 whole entry, looked up, the tested form may be a part): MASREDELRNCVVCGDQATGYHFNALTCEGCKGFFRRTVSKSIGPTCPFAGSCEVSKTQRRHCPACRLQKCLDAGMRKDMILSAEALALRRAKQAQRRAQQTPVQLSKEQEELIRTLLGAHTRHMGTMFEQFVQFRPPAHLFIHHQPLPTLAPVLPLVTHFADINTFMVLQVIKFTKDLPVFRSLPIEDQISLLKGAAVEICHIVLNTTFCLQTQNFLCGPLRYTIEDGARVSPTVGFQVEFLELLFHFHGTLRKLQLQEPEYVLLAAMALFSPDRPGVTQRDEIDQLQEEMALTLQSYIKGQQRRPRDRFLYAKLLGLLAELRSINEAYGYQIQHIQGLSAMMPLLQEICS
Chain of X-box-binding protein 1 (Homo sapiens) (P17861 whole entry, looked up): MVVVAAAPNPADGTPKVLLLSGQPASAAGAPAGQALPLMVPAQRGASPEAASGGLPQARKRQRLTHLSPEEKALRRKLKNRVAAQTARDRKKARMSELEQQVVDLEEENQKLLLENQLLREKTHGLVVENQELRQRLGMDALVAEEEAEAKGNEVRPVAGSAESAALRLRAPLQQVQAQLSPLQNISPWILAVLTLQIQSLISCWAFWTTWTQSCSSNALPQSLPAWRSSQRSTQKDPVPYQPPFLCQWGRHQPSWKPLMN
Chain of Estrogen receptor (Homo sapiens) (P03372 whole entry, looked up, the tested form may be a part): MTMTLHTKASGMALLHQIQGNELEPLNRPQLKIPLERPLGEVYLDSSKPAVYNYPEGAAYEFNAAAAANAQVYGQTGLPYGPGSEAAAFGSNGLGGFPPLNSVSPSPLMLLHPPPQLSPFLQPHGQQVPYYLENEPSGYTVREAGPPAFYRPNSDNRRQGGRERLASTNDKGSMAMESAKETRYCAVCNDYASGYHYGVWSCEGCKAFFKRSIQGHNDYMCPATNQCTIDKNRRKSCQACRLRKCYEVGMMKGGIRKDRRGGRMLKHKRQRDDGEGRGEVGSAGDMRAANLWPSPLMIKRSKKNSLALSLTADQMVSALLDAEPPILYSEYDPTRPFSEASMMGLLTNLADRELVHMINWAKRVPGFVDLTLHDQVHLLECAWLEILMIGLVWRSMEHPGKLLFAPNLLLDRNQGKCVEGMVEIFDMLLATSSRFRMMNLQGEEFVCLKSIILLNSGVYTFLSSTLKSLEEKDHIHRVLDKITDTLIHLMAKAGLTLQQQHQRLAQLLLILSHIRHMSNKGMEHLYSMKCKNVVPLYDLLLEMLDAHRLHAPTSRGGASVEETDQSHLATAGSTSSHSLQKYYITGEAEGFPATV
Chain of Estrogen-related receptor gamma (Homo sapiens) (P62508 whole entry, looked up, the tested form may be a part): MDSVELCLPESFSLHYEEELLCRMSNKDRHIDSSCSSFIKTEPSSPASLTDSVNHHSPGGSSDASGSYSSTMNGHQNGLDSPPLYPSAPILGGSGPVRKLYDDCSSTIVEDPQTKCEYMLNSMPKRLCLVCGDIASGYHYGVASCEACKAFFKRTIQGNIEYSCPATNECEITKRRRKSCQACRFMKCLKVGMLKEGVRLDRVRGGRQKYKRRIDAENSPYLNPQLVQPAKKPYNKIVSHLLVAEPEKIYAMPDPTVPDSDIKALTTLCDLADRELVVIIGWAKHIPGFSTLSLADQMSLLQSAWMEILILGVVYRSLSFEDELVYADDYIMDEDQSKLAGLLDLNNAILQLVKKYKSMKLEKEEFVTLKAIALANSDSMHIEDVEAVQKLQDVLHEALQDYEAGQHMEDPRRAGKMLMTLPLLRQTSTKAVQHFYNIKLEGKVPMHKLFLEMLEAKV
Chain of Glucocorticoid receptor (Homo sapiens) (P04150 whole entry, looked up, the tested form may be a part): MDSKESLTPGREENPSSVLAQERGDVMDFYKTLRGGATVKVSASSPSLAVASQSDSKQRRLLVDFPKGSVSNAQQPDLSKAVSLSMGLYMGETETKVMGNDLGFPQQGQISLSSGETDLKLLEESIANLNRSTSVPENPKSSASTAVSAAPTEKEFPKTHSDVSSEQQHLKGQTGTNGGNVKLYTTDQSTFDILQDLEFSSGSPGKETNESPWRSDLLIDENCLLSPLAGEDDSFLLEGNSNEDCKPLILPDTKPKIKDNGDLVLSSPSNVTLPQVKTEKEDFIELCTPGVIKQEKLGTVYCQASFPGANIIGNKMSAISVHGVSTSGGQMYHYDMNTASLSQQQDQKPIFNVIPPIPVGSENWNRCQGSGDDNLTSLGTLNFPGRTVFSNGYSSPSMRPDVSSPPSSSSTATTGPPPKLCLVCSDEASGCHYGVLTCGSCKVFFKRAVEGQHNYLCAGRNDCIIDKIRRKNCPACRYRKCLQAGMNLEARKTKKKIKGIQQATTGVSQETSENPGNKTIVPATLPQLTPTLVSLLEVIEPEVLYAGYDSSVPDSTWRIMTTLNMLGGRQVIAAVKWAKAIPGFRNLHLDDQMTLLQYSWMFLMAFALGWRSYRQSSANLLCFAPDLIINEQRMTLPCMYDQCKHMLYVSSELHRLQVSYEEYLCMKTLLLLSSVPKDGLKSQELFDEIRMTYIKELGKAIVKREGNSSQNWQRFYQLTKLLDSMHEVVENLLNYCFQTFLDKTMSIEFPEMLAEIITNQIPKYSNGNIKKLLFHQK
Chain of Oxysterols receptor LXR-beta (Homo sapiens) (P55055 whole entry, looked up, the tested form may be a part): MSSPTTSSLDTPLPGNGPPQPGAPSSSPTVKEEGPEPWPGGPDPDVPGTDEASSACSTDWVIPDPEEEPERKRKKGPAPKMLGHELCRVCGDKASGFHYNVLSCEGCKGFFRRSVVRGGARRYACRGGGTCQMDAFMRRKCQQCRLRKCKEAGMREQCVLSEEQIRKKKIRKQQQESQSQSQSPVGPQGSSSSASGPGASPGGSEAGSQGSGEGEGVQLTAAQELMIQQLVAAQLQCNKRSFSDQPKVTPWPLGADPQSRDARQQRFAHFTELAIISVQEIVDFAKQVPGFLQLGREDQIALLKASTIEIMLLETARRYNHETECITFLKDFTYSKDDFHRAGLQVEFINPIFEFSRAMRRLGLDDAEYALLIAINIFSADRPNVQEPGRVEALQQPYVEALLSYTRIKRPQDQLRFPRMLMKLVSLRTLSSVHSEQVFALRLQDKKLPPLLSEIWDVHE

Cc1cc(Cl)ccc1OCC(=O)O
not listed: [17] | [18] | [19]
inactive: all other assays above

CCOC(=O)C(Cl)Cc1cc(-n2nc(C)n(C(F)F)c2=O)c(F)cc1Cl (stereo not drawn)
not listed: [8] | [9] | [11] | [14] | [17] | [18] | [19]
inactive: all other assays above

OC(c1ccc(Cl)cc1)(c1cncnc1)c1ccccc1Cl (stereo not drawn)
active: [4] 50 µM
inactive: [1] | [2] | [3] | [4] | [5] | [17] | [7] | [9] | [10] | [11] | [18] | [12] | [13] | [15] | [16]

Fc1ccc(Oc2ccnc3cc(Cl)cc(Cl)c23)cc1
not listed: [8] | [11] | [14] | [15] | [17] | [18] | [19]
inactive: all other assays above

CCCCOC(=O)c1ccccc1C(=O)OCCCC
inactive: [1] | [2] | [3] | [4] | [5] | [17] | [7] | [9] | [11] | [18] | [12] | [13] | [15] | [16]
active: [3] 65.8 µM

CNC(=S)S
inactive: [1] | [2] | [3] | [4] | [5] | [7] | [12] | [13] | [15] | [16]
active: [1] 168 µM

CCCC1COC(Cn2cncn2)(c2ccc(Cl)cc2Cl)O1 (stereo not drawn)
inactive: [1] | [2] | [3] | [4] | [5] | [7] | [8] | [9] | [10] | [11] | [12] | [13] | [15] | [16]
active: [4] 7.99 µM

COc1nc(C)nc(NC(=O)NS(=O)(=O)c2ccccc2CCC(F)(F)F)n1
not listed: [6] | [11] | [14]
inactive: all other assays above
